# Laboratory results published in PubChem BioAssay (NCI).
# This is part of a sample that, as a whole, favours compounds with a hit. Of some 83,000 tested, about 20% had one in any assay.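 Step 1: grow cells in 96-well plates. Step 2: add test compound at a single concentration. Step 3: incubate 48 h. Step 4: record percent growth.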 Calls of active or inactive are those of the source. How the source made its calls: active means growth percent below 10; inactive means the rest.
# Tests used:
# Assay in all cases: NCI-60 one-dose screen, 48 h (100 = growth as untreated, 0 = no growth, -100 = all killed)
# Conditions in all cases: 10 µM unless noted
# DU-145 prostate = test system: DU-145 prostate
# MALME-3M melanoma = test system: MALME-3M melanoma
# MDA-MB-231 breast = test system: MDA-MB-231 breast
# RXF 393 renal = test system: RXF 393 renal
# SF-268 CNS = test system: SF-268 CNS
# SF-295 CNS = test system: SF-295 CNS
# SF-539 CNS = test system: SF-539 CNS
# UACC-257 melanoma = test system: UACC-257 melanoma
# M14 melanoma = test system: M14 melanoma
# HCT-15 colon = test system: HCT-15 colon
# HT29 colon = test system: HT29 colon
# SNB-75 CNS = test system: SNB-75 CNS
# SNB-19 CNS = test system: SNB-19 CNS
# U251 CNS = test system: U251 CNS
# PC-3 prostate = test system: PC-3 prostate
# SK-MEL-5 melanoma = test system: SK-MEL-5 melanoma
# UACC-62 melanoma = test system: UACC-62 melanoma
# LOX IMVI melanoma = test system: LOX IMVI melanoma
# SK-MEL-28 melanoma = test system: SK-MEL-28 melanoma
SMILES,growth (DU-145 prostate),growth (MALME-3M melanoma),growth (MDA-MB-231 breast),growth (RXF 393 renal),growth (SF-268 CNS),growth (SF-295 CNS),growth (SF-539 CNS),growth (UACC-257 melanoma),growth (M14 melanoma),growth (HCT-15 colon),growth (HT29 colon),growth (SNB-75 CNS),growth (SNB-19 CNS),growth (U251 CNS),growth (PC-3 prostate),growth (SK-MEL-5 melanoma),growth (UACC-62 melanoma),growth (LOX IMVI melanoma),growth (SK-MEL-28 melanoma)
O=C(O)c1cn(C2CC2)c2cc(N3CCN(C(=O)CSc4nc(NS(=O)(=O)c5ccccc5)cc(=O)[nH]4)CC3)c(F)cc2c1=O,101% (inactive),82.4% (inactive),100% (inactive),112% (inactive),93.7% (inactive),104% (inactive),98.1% (inactive),95% (inactive),83.7% (inactive),94.9% (inactive),119% (inactive),98.8% (inactive),99.3% (inactive),97.7% (inactive),85% (inactive),94.6% (inactive),83.8% (inactive),90.9% (inactive),98% (inactive)
CN(C)c1ccc2cc(-c3nc4ccccc4s3)c(N)nc2c1,40.8% (inactive),83.4% (inactive),70.7% (inactive),83.5% (inactive),58.7% (inactive),22.3% (inactive),34% (inactive),93.9% (inactive),50.9% (inactive),41% (inactive),23.9% (inactive),63.9% (inactive),60.7% (inactive),33.2% (inactive),20.2% (inactive),58.7% (inactive),95.5% (inactive),85.3% (inactive),98.3% (inactive)
CCCc1nn2c(CCC(=O)c3nc4ccc([N+](=O)[O-])cc4[nH]3)nnc2s1,108% (inactive),105% (inactive),95.9% (inactive),114% (inactive),100% (inactive),104% (inactive),103% (inactive),113% (inactive),99.6% (inactive),100% (inactive),106% (inactive),97.2% (inactive),109% (inactive),,100% (inactive),119% (inactive),98.7% (inactive),95.5% (inactive),103% (inactive)
C=CCn1c(SCC(=O)Nc2ccc(C(=O)/C=C/c3cc(OC)c(OC)c(OC)c3)cc2)nnc1-c1ccc(OC)cc1,5.32% (active),46.1% (inactive),13.8% (inactive),-81.6% (active),5.5% (active),-21.4% (active),-17.6% (active),13.6% (inactive),6.88% (active),-1.54% (active),,6.75% (active),14.3% (inactive),-65.2% (active),25.1% (inactive),1.15% (active),-6.54% (active),-43.5% (active),10.1% (inactive)
CN1C(=O)C2(SCC(C(=O)NCC(=O)OC(C)(C)C)N2C(=O)C2CCCCC2)c2ccccc21 (stereo not given),105% (inactive),101% (inactive),100% (inactive),105% (inactive),96.7% (inactive),96.9% (inactive),99.8% (inactive),92.7% (inactive),100% (inactive),96.6% (inactive),87.6% (inactive),80.4% (inactive),99.2% (inactive),92% (inactive),94.6% (inactive),98.2% (inactive),91.8% (inactive),94.9% (inactive),103% (inactive)
COc1cc2nc(C(=O)N3CCCCC3)cc(Nc3ccccc3)c2cc1OC,92.8% (inactive),116% (inactive),88.6% (inactive),101% (inactive),84.2% (inactive),96.3% (inactive),95.5% (inactive),108% (inactive),116% (inactive),102% (inactive),,97.5% (inactive),104% (inactive),102% (inactive),114% (inactive),95.6% (inactive),104% (inactive),94.9% (inactive),110% (inactive)
CC(=O)N1N=C(CCC(=O)c2nc3ccc([N+](=O)[O-])cc3[nH]2)OC1c1ccc(O)cc1 (stereo not given),108% (inactive),94.4% (inactive),102% (inactive),111% (inactive),97.7% (inactive),96.4% (inactive),100% (inactive),103% (inactive),103% (inactive),97.1% (inactive),76.5% (inactive),97.9% (inactive),107% (inactive),109% (inactive),101% (inactive),112% (inactive),105% (inactive),94.8% (inactive),115% (inactive)
CC[C@H]1[C@@H]2C=C[C@@H]3[C@H]4C/C=C\C(=O)NCCC[C@@H]5NC(=O)/C(=C(O)/C=C/[C@@H]4C[C@@H]3[C@H]2C[C@H]1C)C5=O,-94% (active),-6.22% (active),-2.91% (active),-86.1% (active),-55.5% (active),-53.2% (active),-20.8% (active),23.4% (inactive),-10.9% (active),-29.4% (active),14.4% (inactive),,-40.6% (active),46.5% (inactive),-35.3% (active),-70.4% (active),72.6% (inactive),-84.8% (active),60.9% (inactive)
COc1ccccc1S(=O)(=O)Nc1ccc2c3c(cc(-c4cnn(C5CC5)c4)nc13)C(=O)N2C,85.1% (inactive),63.9% (inactive),52.8% (inactive),89.8% (inactive),84.3% (inactive),53.7% (inactive),60.8% (inactive),66.2% (inactive),61.1% (inactive),62.7% (inactive),44% (inactive),19.2% (inactive),77.6% (inactive),81.6% (inactive),61.3% (inactive),57.5% (inactive),35.4% (inactive),47.5% (inactive),77% (inactive)
CCn1c(SCC(=O)c2ccc(Br)cc2)nnc1-c1cc2c([nH]c3ccccc32)c(-c2cccc(O)c2)n1,85.3% (inactive),64.6% (inactive),75.4% (inactive),1.81% (active),72.5% (inactive),41.1% (inactive),60.9% (inactive),83.8% (inactive),72.2% (inactive),56.2% (inactive),91.6% (inactive),60.9% (inactive),98.9% (inactive),58.5% (inactive),68.6% (inactive),52.7% (inactive),89.6% (inactive),48.2% (inactive),73.7% (inactive)
CC(=O)O[C@@H]1[C@@H](OC(C)=O)[C@H](OC(C)=O)CO[C@H]1Nc1cccc2ccccc12,100% (inactive),86.9% (inactive),89% (inactive),105% (inactive),83.1% (inactive),94.5% (inactive),90.2% (inactive),103% (inactive),99.6% (inactive),94% (inactive),84.2% (inactive),93.9% (inactive),105% (inactive),105% (inactive),90.8% (inactive),103% (inactive),97.2% (inactive),88.8% (inactive),110% (inactive)
CC(C(=O)O)N1C(N)=NNC1c1ccccc1O (stereo not given),102% (inactive),85.6% (inactive),76.6% (inactive),96.4% (inactive),84% (inactive),99.3% (inactive),103% (inactive),87.1% (inactive),96.9% (inactive),68.4% (inactive),99.3% (inactive),74.4% (inactive),88.5% (inactive),85.9% (inactive),83.3% (inactive),85.5% (inactive),81.9% (inactive),78.3% (inactive),106% (inactive)
COc1ccc(-c2coc3c(CO)c(O)ccc3c2=O)cc1,9.29% (active),21.3% (inactive),25% (inactive),-27.4% (active),22.2% (inactive),23.1% (inactive),47.9% (inactive),90.3% (inactive),75.5% (inactive),43.2% (inactive),85.8% (inactive),,72.5% (inactive),-58.9% (active),-27.7% (active),58.7% (inactive),32.5% (inactive),-27.9% (active),88.8% (inactive)
COc1cc2ncnc(Oc3ccc(NC(=O)Nc4ccc(C5(C#N)CCCC5)cc4)c4ccccc34)c2cc1OC,57.7% (inactive),31.3% (inactive),43.6% (inactive),14.9% (inactive),27% (inactive),13.7% (inactive),64.7% (inactive),94.8% (inactive),47.3% (inactive),74.5% (inactive),35% (inactive),36.1% (inactive),,-49.3% (active),56.8% (inactive),50.2% (inactive),40% (inactive),47.7% (inactive),64.1% (inactive)
O=C(Cn1c2ccccc2c2ccncc21)N/N=C\c1ccc2ccccc2c1,9.11% (active),3.45% (active),5.36% (active),1.74% (active),41.6% (inactive),28.7% (inactive),27.6% (inactive),59.7% (inactive),30.9% (inactive),23.8% (inactive),-8.93% (active),,40.5% (inactive),-25.9% (active),13.8% (inactive),15.4% (inactive),7.54% (active),19.4% (inactive),58.3% (inactive)
CCNC(=O)Oc1ccc(/C(=C(/CC)Cc2ccccc2)c2ccc(OCCN3CCOCC3)cc2)cc1,73.9% (inactive),81.1% (inactive),71.4% (inactive),42.7% (inactive),43.7% (inactive),68.7% (inactive),77.2% (inactive),79.4% (inactive),41.6% (inactive),39.4% (inactive),28.6% (inactive),,76.7% (inactive),52.8% (inactive),20.2% (inactive),39.5% (inactive),73.2% (inactive),50.4% (inactive),80.6% (inactive)
Cc1ccn2cc(Cc3cc(=O)oc4c3ccc3ccccc34)c(=O)nc2c1,110% (inactive),99.8% (inactive),97.6% (inactive),106% (inactive),94.8% (inactive),96.1% (inactive),93.7% (inactive),86.3% (inactive),96.8% (inactive),97.4% (inactive),,81.4% (inactive),103% (inactive),102% (inactive),,100% (inactive),96.6% (inactive),98.6% (inactive),100% (inactive)
Cc1ccc2c(C3C(C#N)=C(N)Oc4cc5ccccc5cc43)cc(=O)oc2c1 (stereo not given),16% (inactive),66.4% (inactive),50.6% (inactive),-11% (active),54.6% (inactive),9.32% (active),2.31% (active),67.8% (inactive),0.37% (active),31% (inactive),,20.3% (inactive),29.9% (inactive),23.5% (inactive),18.8% (inactive),13.6% (inactive),39.2% (inactive),38.4% (inactive),64.4% (inactive)
COc1cc2ncnc(Oc3ccc(NC(=O)Nc4ccc(CN5CCOCC5)c(C(F)(F)F)c4)c4ccccc34)c2cc1OC,32.6% (inactive),-11.1% (active),51.2% (inactive),20.8% (inactive),23.3% (inactive),40.6% (inactive),55.4% (inactive),21.1% (inactive),20.4% (inactive),32.9% (inactive),,46% (inactive),55.2% (inactive),42.6% (inactive),40% (inactive),-26.5% (active),28% (inactive),21.5% (inactive),2.47% (active)
CCn1cc(/C=C2\Oc3cc(OCC#N)ccc3C2=O)c2cc(OC)ccc21,20.4% (inactive),93.4% (inactive),45.2% (inactive),-11.3% (active),55.9% (inactive),16.7% (inactive),3.56% (active),65.1% (inactive),22.8% (inactive),21.5% (inactive),5.44% (active),19.1% (inactive),29.8% (inactive),24.2% (inactive),16.7% (inactive),24.6% (inactive),44.6% (inactive),33.1% (inactive),70.5% (inactive)
O=C(Cn1c2ccccc2c2ccncc21)N/N=C/c1c[nH]c2ccccc12,53.5% (inactive),43.7% (inactive),19.6% (inactive),49.2% (inactive),71.4% (inactive),87.5% (inactive),86.4% (inactive),88.3% (inactive),68.2% (inactive),93.4% (inactive),,31% (inactive),53.4% (inactive),,78.8% (inactive),4.85% (active),21.2% (inactive),33.3% (inactive),56.5% (inactive)
